Laboratory results taken from PubChem BioAssay (Tox21).
Records with an inconclusive call do not appear. Where a call stands in place of a potency, no number is given. Values without a mark were called inactive. Calls of active or inactive are those of the source. Unless noted, calls come from the whole dose curve; as a rule, active = well fitted cell-killing curve with a large enough effect in the repeat runs; inconclusive = weak or mixed curves, or effect the other way; inactive = no such curve, though single readings can be large or run the other way.

System: not listed separately
Test: qHTS assay to identify small molecule agonists of the farnesoid-X-receptor (FXR) signaling pathway - cell viability counter screen (AID 743218); note: nearly all actives have a fitted effect of over 45% in size
Conditions: FXR-bla HEK293T viability, CellTiter-Glo luminescence, 16 h; series mostly up to 62.6 µM
Procedure, shortened: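 Readout: CellTiter-Glo luminescence, 30 min RT, multiplexed after the FXR-bla FRET reading. HEK 293T FXR-UAS-bla cells received compound 5 h post-plating and were incubated 16 h at 37 C.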

Compound | Potency
CC(=O)Nc1cccc(N)c1 | inactive
CC(C)(C)N | inactive
Cc1cc(C)n(CO)n1 | inactive
O=C(O)CCc1nc2ccccc2[nH]1 | inactive
CC(C)(C)NCC(O)COc1ccc(NC(=O)NC2CCCCC2)cc1 (stereo not given) | inactive
O=C(c1ccc(Cl)cc1)c1ccc(Cl)cc1 | inactive
CCC(C)C1N=C(C)C(C)S1 (stereo not given) | inactive
CC(C)C/C=C(\C=O)c1ccccc1 | inactive
N#Cc1ccc(CC(=O)c2cccc(C(F)(F)F)c2)cc1 | inactive
O=S(=O)(O)c1cc(Cl)c(Cl)cc1Cl | inactive
CCCc1nc(C)c2c(=O)[nH]c(-c3cc(S(=O)(=O)N4CCN(CC)CC4)ccc3OCC)nn12 | inactive
CS(C)=O | inactive
CCOc1ccc2c(c1)C(C)CC(C)(C)N2 (stereo not given) | inactive
O=P(c1ccccc1)(c1ccccc1)c1ccccc1 | inactive
CCCC(=O)OCc1ccccc1 | inactive
Cc1ccc(NC=O)c(C)c1 | inactive
CCC1=C(C)CN(C(=O)NCCc2ccc(S(=O)(=O)NC(=O)NC3CCC(C)CC3)cc2)C1=O (stereo not given) | inactive
COc1cc(C)c(Cc2cnc(N)nc2N)cc1OC | inactive

Compound | Potency
CCCCOC(=O)C(C)Oc1ccc(Oc2ccc(C(F)(F)F)cn2)cc1 (stereo not given) | inactive
CC(=O)c1cccnc1 | inactive
CCCCCO | inactive
O=c1[nH]nc(-c2ccc([N+](=O)[O-])o2)o1 | inactive
Clc1cccc(C(c2ccc3nc[nH]c3c2)n2ccnc2)c1 (stereo not given) | inactive
O=C(O)c1ccncc1 | inactive
CC1=C(C)C(=O)C(C(CCCCCC(=O)O)c2ccccc2)=C(C)C1=O (stereo not given) | inactive
O=[N+]([O-])c1ccccc1CCO | inactive
O=c1[nH][nH]c2ccccc12 | inactive
CCc1c(C)[nH]c2c1C(=O)C(CN1CCOCC1)CC2 (stereo not given) | inactive
Cc1nc(C)c(C)nc1C | inactive
CCCCCCCCCCCCN1CCOCC1 | inactive
O=Cc1ccc([N+](=O)[O-])cc1 | inactive
C=CCCC | inactive
C1CCN(CN2CCCCC2)CC1 | inactive
CC(C)=CCC/C(C)=C/C=N/O | inactive
OCCCO | inactive

Target: Bile acid receptor (Homo sapiens) (UniProt Q96RI1)
Sequence (Q96RI1 whole entry, looked up): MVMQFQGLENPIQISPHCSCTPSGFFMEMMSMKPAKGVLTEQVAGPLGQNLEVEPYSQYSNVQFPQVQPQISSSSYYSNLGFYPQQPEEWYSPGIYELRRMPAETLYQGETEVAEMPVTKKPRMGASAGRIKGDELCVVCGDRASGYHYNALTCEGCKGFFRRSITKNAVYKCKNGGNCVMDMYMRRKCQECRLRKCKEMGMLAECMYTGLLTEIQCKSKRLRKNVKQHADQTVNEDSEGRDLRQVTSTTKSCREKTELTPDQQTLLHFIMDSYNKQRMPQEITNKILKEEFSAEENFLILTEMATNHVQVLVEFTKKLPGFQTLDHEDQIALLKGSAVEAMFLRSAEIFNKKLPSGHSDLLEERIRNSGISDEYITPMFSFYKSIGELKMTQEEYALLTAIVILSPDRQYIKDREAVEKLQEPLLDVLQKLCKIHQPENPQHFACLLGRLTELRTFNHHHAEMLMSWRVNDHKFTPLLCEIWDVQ
Test: qHTS assay to identify small molecule agonists of the farnesoid-X-receptor (FXR) signaling pathway (AID 743220; active = well fitted activation curve with a large enough effect in the signal ratio in the repeat runs, not every such curve was filed as active; the % refers to the signal ratio)
Conditions: HEK293T FXR-UAS-bla, beta-lactamase FRET ratio, 16 h; series mostly up to 62.6 µM
Procedure, shortened: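 FXR-UAS-bla HEK 293T cells carrying a UAS-driven beta-lactamase reporter were plated for 5 h at 37C/5% CO2, then exposed to DMSO-dissolved Tox21 10K compounds for 16 h at 37C. A LiveBLAzer B/G FRET substrate was loaded for 2 h at room temperature before fluorescence reading.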

Compound | outcome | activation
CC(=O)Nc1cccc(N)c1 | inactive | 
Cc1cc(C)n(CO)n1 | inactive | 
CC(C)(C)NCC(O)COc1ccc(NC(=O)NC2CCCCC2)cc1 (stereo not given) | inactive | 
CCCCCCCCCCCCCCCCCCCl |  | 0.479% [at 5.95 µM]
CC(C)C/C=C(\C=O)c1ccccc1 | inactive | 
CS(C)=O | inactive | 
CCOc1ccc2c(c1)C(C)CC(C)(C)N2 (stereo not given) | inactive | 
O=P(c1ccccc1)(c1ccccc1)c1ccccc1 | inactive | 
CCCC(=O)OCc1ccccc1 | inactive | 
Cc1ccc(NC=O)c(C)c1 | inactive | 
CCCCOC(=O)C(C)Oc1ccc(Oc2ccc(C(F)(F)F)cn2)cc1 (stereo not given) | inactive | 
C=CC(C)(O)CC/C=C(/C)CCC=C(C)C (stereo not given) | inactive | 
CCCCCO | inactive | 
Clc1cccc(C(c2ccc3nc[nH]c3c2)n2ccnc2)c1 (stereo not given) | inactive | 
O=C(O)c1ccncc1 | inactive | 
CC1=C(C)C(=O)C(C(CCCCCC(=O)O)c2ccccc2)=C(C)C1=O (stereo not given) | inactive | 
O=c1[nH][nH]c2ccccc12 | inactive | 
CCc1c(C)[nH]c2c1C(=O)C(CN1CCOCC1)CC2 (stereo not given) | inactive | 
CC(C)=CCC/C(C)=C/C=N/O | inactive | 
Cc1ccccc1CCO | inactive | 
